# From ChEMBL document CHEMBL3988442, “University of Dundee, Small-Polar-MMV Screening Library” (2021)
# The whole screen tested about 69,000 compounds, of which about 1,000 (1.4%) showed an effect of 50% or more. The entries come from a sample that favours strong results as a whole.
# Tested on: Leishmania donovani
# Assay: Leishmania intramacrophage assay
# Assay type: functional, organism-based
# Design: scale not given: in the data most compounds retested in dose-response had high values
smiles,measurement,setting,value
Cc1nc(C2CCCN(C(=O)c3cc(-c4ccccc4)[nH]n3)C2)no1 (stereo not given),Percent Effect,"30.3 µM, […]",9.064%
CC(C)CCN1CC2(CCN(C(=O)C3(C)CCCCO3)CC2)OC1=O (stereo not given),Percent Effect,"30.3 µM, […]",6.725%
COc1ccc(C2=Nn3c(CN)nnc3-c3ccccc3C2)cc1,Percent Effect,"30.3 µM, […]",36.2%
COc1ccc(C2=Nn3c(CCCN)nnc3-c3ccccc3C2)cc1,Percent Effect,"30.3 µM, […]",30.64%
COc1ccc(C2=Nn3c(CCN)nnc3-c3ccccc3C2)cc1,Percent Effect,"30.3 µM, […]",89.23%
CC(=O)N1CCc2c(nc(N(C)C)nc2NCCCn2ccnc2)C1,Percent Effect,"30.3 µM, […]",-10.69%
CN(C)CCN1C[C@@H]2CN(C(=O)C3CCOC3)C[C@@H]2C1=O.O=C(O)C(F)(F)F (stereo not given in full),Percent Effect,"30.3 µM, […]",-26.31%
Cc1cc(C(=O)N2CCC3(CCC(=O)N(CC(N)=O)C3)CC2)ccc1O,Percent Effect,"30.3 µM, […]",11.98%
Cc1ccc(S(N)(=O)=O)cc1C(=O)NC1CCCN(C)C1 (stereo not given),Percent Effect,"30.3 µM, […]",17.05%
Cc1ccc(S(N)(=O)=O)cc1C(=O)NC1CCCC1,Percent Effect,"30.3 µM, […]",54.24%
CC(=O)N1CCC(NC(=O)c2cc(S(N)(=O)=O)ccc2C)CC1,Percent Effect,"30.3 µM, […]",-1.924%
CNC(=O)CN(C)C(=O)c1cc(Cl)c(Cl)n1C,Percent Effect,"30.3 µM, […]",1.638%
NC(=O)N1CCC(C(=O)NC2CCc3nccn3C2)CC1 (stereo not given),Percent Effect,"30.3 µM, […]",-91.03%
C=Cc1cccc(CN2CCCn3nc(CNS(C)(=O)=O)cc3C2)c1,Percent Effect,"30.3 µM, […]",8.14%
Fc1cnc(N2CCO[C@H]3[C@H](OCC4CCOCC4)CC[C@@H]32)nc1.O=C(O)C(F)(F)F,Percent Effect,"30.3 µM, […]",42.92%
O=C(O)C(F)(F)F.c1cnc(N2CCO[C@H]3[C@H](OCC4CCOCC4)CC[C@@H]32)nc1,Percent Effect,"30.3 µM, […]",26.14%
Fc1cnc(N2C[C@@H](OCC3CCOCC3)[C@H]3OCCC[C@H]32)nc1.O=C(O)C(F)(F)F,Percent Effect,"30.3 µM, […]",63.79%
NC1CCCCN(Cc2ccccc2CS(=O)(=O)c2ccccc2)C1 (stereo not given),Percent Effect,"30.3 µM, […]",64.11%
O=S(=O)(Cc1ccccc1CN1CC[C@H](CO)[C@H](O)C1)c1ccccc1,Percent Effect,"30.3 µM, […]",22.14%
N[C@@H]1CCN(Cc2ccccc2CS(=O)(=O)c2ccccc2)C[C@H]1O,Percent Effect,"30.3 µM, […]",11.27%
Cc1cnn(C2CN(Cc3nc(-c4ccccn4)no3)C2)c1,Percent Effect,30 µM,-31.22%
O=S(=O)(c1ccccc1)N1CCCN(CCCn2ccnc2)CC1,Percent Effect,"30 µM, 30.03 µM",52.87%
O=S(=O)(c1ccccc1)N1CCN(CCn2ccnc2)CC1,Percent Effect,"30 µM, 30.03 µM",0.5728%
Cc1ccc(S(=O)(=O)N2CCN(CCCn3ccnc3)CC2)cc1,Percent Effect,"30.3 µM, […]",3.879%
CCc1cc(=O)[nH]c2nnc(SCC(=O)NC(C)C)n12,Percent Effect,"30.3 µM, […]",-15.02%
COc1ccc(C(=O)N2CC[C@@]3(O)CCCC[C@H]3C2)cc1OC,Percent Effect,"30.3 µM, […]",15.68%
Cc1ccc2cc(C3(O)CCN(C(=O)CSC(C)C)CC3)ccc2n1,Percent Effect,"30.3 µM, […]",27.25%
Cc1nc(C2CCCNC2)nc2c1CCCN2Cc1ccccn1.Cl.Cl (stereo not given),Percent Effect,"30.3 µM, […]",30.18%
CNc1cc(-c2ccccc2CN)c2cc[nH]c2n1,Percent Effect,"30.3 µM, […]",31.34%
CNc1cc(-c2cccc(CN)c2)c2cc[nH]c2n1,Percent Effect,"30.3 µM, […]",52.08%
CNc1cc(-c2ccc(COCCN)cc2)c2cc[nH]c2n1,Percent Effect,"30.3 µM, […]",-14.52%
C=C(C)CN1CCC(C(=O)c2cc(F)ccc2F)CC1,Percent Effect,30 µM,41.7%
Cc1cccc2c1nc(CCO)n2-c1ccc(C(=O)N2CCOCC2)o1,Percent Effect,"30.3 µM, […]",26.23%
CC(=O)N1N=C(COc2ccc(C)cc2)OC1c1ccc(N(C)C)cc1 (stereo not given),Percent Effect,"30.3 µM, […]",54.92%
COc1ccc(C2OC(COc3ccc(C)cc3)=NN2C(C)=O)cc1 (stereo not given),Percent Effect,"30.3 µM, […]",8.051%
COCCNc1nc(N2CCOCC2)nc2nccnc12,Percent Effect,"30.3 µM, […]",21.04%
CC(C)=CCN1CCN(C(=O)C2CC2)CC1,Percent Effect,"30.3 µM, […]",-4.864%
COc1ccccc1CC(NC(=O)N1CCC[C@@H]1CO)C(C)C (stereo not given in full),Percent Effect,"30.3 µM, […]",9.914%
CS(=O)(=O)CCNC(=O)Nc1sc2ccccc2c1Cl,Percent Effect,"30.3 µM, […]",-48.56%
CN(C)CC(C)(O)CNC(=O)Nc1sc2ccccc2c1Cl (stereo not given),Percent Effect,"30.3 µM, […]",53.76%
CN(C)C(=O)CCNC(=O)Nc1sc2ccccc2c1Cl,Percent Effect,"30.3 µM, […]",-8.505%
CN(CC(=O)NC(Cc1ccsc1)c1cccnc1)Cc1cccnc1.Cl (stereo not given),Percent Effect,"30.3 µM, […]",2.46%
O=c1[nH]c2c(c(=O)n1C1CCCCC1)CCC2Nc1ccccc1Cl (stereo not given),Percent Effect,"30 µM, 30.03 µM",19.4%
CC(CNC(=O)c1cccc(-n2cccn2)n1)Cn1ccnc1 (stereo not given),Percent Effect,"30.3 µM, […]",11.75%
O=C(NC[C@H]1CC[C@H](c2ccnc3ncnn32)CC1)c1ccccn1,Percent Effect,"30.3 µM, […]",56.14%
O=C(NC[C@H]1CC[C@H](c2ccnc3ncnn32)CC1)C1CC1,Percent Effect,"30.3 µM, […]",16.97%
COCC(=O)NC[C@H]1CC[C@H](c2ccnc3ncnn32)CC1,Percent Effect,"30.3 µM, […]",23.66%
COc1ccc(OCc2noc(CN(C)C3CCS(=O)(=O)C3)n2)cc1 (stereo not given),Percent Effect,"30.3 µM, […]",17.47%
O=C(CC1=CCCCC1)Nc1ccc(CN2C(=O)CCC2=O)cc1,Percent Effect,"30.3 µM, […]",-19.22%
C[C@@H]1CN(C2CCN(c3ccccc3F)CC2)CC[C@]1(C)O,Percent Effect,"30.3 µM, […]",62.06%
C[C@@H]1CN(C2CCN(c3ccccc3F)CC2)C[C@]1(C)O,Percent Effect,"30.3 µM, […]",31.62%
CC(=O)N[C@@H]1CN(C2CCN(c3ccccc3F)CC2)C[C@H]1C(C)C,Percent Effect,"30.3 µM, […]",-2.556%
CCC(O)CN1CCN(C(=O)c2cccn2Cc2ccccc2)CC1 (stereo not given),Percent Effect,"30 µM, 30.03 µM",13.25%
Cn1cc(C(=O)N[C@H]2CN(Cc3nccs3)[C@@H]3CCCO[C@H]23)cn1.O=C(O)C(F)(F)F,Percent Effect,"30.3 µM, […]",15.38%
CC(NCc1ccncc1)c1cc2c(cc1Br)OCCO2 (stereo not given),Percent Effect,"30.3 µM, […]",16.23%
CC(NCc1ccccn1)c1cc2c(cc1Br)OCCO2 (stereo not given),Percent Effect,"30.3 µM, […]",16.93%
CC(NCc1cccc2c1OCCO2)c1cc2c(cc1Br)OCCO2 (stereo not given),Percent Effect,"30.3 µM, […]",73.82%
O=C(NCCNc1ncccn1)N1CCN(c2nccs2)CC1,Percent Effect,"30.3 µM, […]",13.95%
CS(=O)(=O)Cc1cc(F)ccc1NCc1nnsc1Cl,Percent Effect,"30.3 µM, […]",-4.772%
Cn1ccnc1CN1CCC2(CC1)COCCN(S(C)(=O)=O)C2.O=C(O)C(F)(F)F,Percent Effect,"30.3 µM, […]",39.8%
Cn1ccnc1CN1CCC2(CC1)COCCN(c1ncccn1)C2,Percent Effect,"30.3 µM, […]",59.31%
Cn1ccnc1CN1CCC2(COCCN(Cc3ccsc3)C2)C1 (stereo not given),Percent Effect,"30 µM, 30.03 µM",46.66%
NCC(=O)N1CCC2(CC1)CN(C(=O)Cc1ccc(Cl)cc1)CCO2,Percent Effect,"30.3 µM, […]",-4.476%
Cc1nccn1C1CCCN(C(=O)c2cccc(Cn3ccnc3)c2)C1 (stereo not given),Percent Effect,30 µM,43.46%
CCN(CCO)C[C@@H]1CN(C(=O)c2sc3ccccc3c2C)C[C@@H]1CO,Percent Effect,"30.3 µM, […]",-0.1561%
CN(CCC#N)C(=O)Cc1csc(-c2ncccn2)n1,Percent Effect,"30.3 µM, […]",54.73%
COc1ccc(-c2nc(CC(=O)N(C)CCC#N)cs2)cc1OC,Percent Effect,"30.3 µM, […]",0.3942%
CN(CC1CC1)C(=O)Cc1csc(-c2ncccn2)n1,Percent Effect,"30.3 µM, […]",39.01%
COCC1CCCCN1C(=O)c1cc(-c2cccc(OC)c2)n[nH]1 (stereo not given),Percent Effect,"30.3 µM, […]",-0.5575%
COCC(=O)NCCc1nc(N(C)C)ncc1-c1ccncc1,Percent Effect,"30.3 µM, […]",29.7%
Cn1cc(C(=O)N2CC[C@@H]3[C@@H]2CCN3Cc2ccccc2)cn1.O=C(O)C(F)(F)F,Percent Effect,"30.3 µM, […]",4.091%
Cn1cc(C(=O)N2CC[C@@H]3[C@@H]2CCN3Cc2cccc(F)c2)cn1.O=C(O)C(F)(F)F,Percent Effect,"30 µM, 30.03 µM",2.666%
Cn1cc(CN2CC[C@@H]3[C@@H]2CCN3C(=O)c2cccc(F)c2)cn1.O=C(O)C(F)(F)F,Percent Effect,"30.3 µM, […]",56.05%
Cc1oncc1C(=O)N1CC[C@H]2CO[C@H](CN3CCCC3)[C@H]2C1,Percent Effect,"30.3 µM, […]",5.899%
COc1c(CNC2CCc3cc(F)ccc32)c(C)nn1C.Cl (stereo not given),Percent Effect,"30 µM, 30.03 µM",46.26%
COc1c(CNC2CCc3c(F)cccc32)c(C)nn1C.Cl (stereo not given),Percent Effect,30 µM,34.02%
COc1c(CNC2CCSc3ccc(F)cc32)c(C)nn1C.Cl (stereo not given),Percent Effect,"30 µM, 30.03 µM",60.68%
COc1c(CNC2CCCOc3ccc(F)cc32)c(C)nn1C.Cl (stereo not given),Percent Effect,"30.3 µM, […]",19.28%
COc1c(CNC2CCOc3c(Cl)cccc32)c(C)nn1C.Cl (stereo not given),Percent Effect,"30.3 µM, […]",30.91%
COc1c(CNC2CCc3c(Cl)cccc32)c(C)nn1C.Cl (stereo not given),Percent Effect,"30 µM, 30.03 µM",56.04%
COc1ccc(F)c(CNC2CCCc3nc(N(C)C)ncc32)c1 (stereo not given),Percent Effect,"30.3 µM, […]",34.48%
O=C(C1CCCC1)N1CC2(CCNC2)OCc2ccccc21 (stereo not given),Percent Effect,"30.3 µM, […]",12.94%
O=C(c1ccccc1)N1CC2(CCNC2)OCc2ccccc21 (stereo not given),Percent Effect,"30.3 µM, […]",23.45%
O=C(c1ccc(Cl)cc1)N1CC2(CCNC2)OCc2ccccc21 (stereo not given),Percent Effect,"30.3 µM, […]",67.31%
Cc1noc(CSc2ccc(C(F)(F)F)cn2)n1,Percent Effect,"30.3 µM, […]",27.73%
CCCc1nc(C)c(C(=O)NCCn2ccnc2)s1,Percent Effect,"30.3 µM, […]",-7.791%
Cl.Cl.Clc1cccc(C[C@@H]2NCCC[C@@H]2Nc2cccc(Cl)c2)c1,Percent Effect,"30.3 µM, […]",98%
CCOc1ccc(Cl)cc1C1CCCN1.Cl (stereo not given),Percent Effect,"30 µM, 30.03 µM",7.031%
O=C(C[S+]([O-])Cc1cccc(Cl)c1)NC1CCCC1 (stereo not given),Percent Effect,"30.3 µM, […]",13.89%
Cl.Clc1cccc(N[C@H]2CCCN[C@H]2Cc2ccccc2)c1,Percent Effect,"30.3 µM, […]",98.49%
Cl.Cl.Clc1cccc(C[C@@H]2NCCC[C@@H]2Nc2ccccc2)c1,Percent Effect,"30.3 µM, […]",98.87%
O=C1NCCCc2[nH]c(Cc3cccc(Cl)c3)nc21,Percent Effect,"30.3 µM, […]",16.75%
O=C(NCCc1cccc(Cl)c1)C1CCOCC1,Percent Effect,"30.3 µM, […]",-10.81%
O=C(Cc1cccc(Cl)c1)N[C@@H]1CCNC[C@H]1O,Percent Effect,"30 µM, 30.03 µM",-4.847%
Cl.O=C(OCC1CCCN1)c1cccc(NC(=O)c2ccco2)c1 (stereo not given),Percent Effect,"30.3 µM, […]",19.64%
CCn1cc2c(n1)C(COC)CN(Cc1ccccn1)C2 (stereo not given),Percent Effect,"30 µM, 30.03 µM",-30.8%
O=C(c1csc(-c2ncccn2)n1)N1CCN(C2CCCC2)CC1,Percent Effect,"30.3 µM, […]",15.8%
COc1cc(N2C[C@@H]3COC[C@]3(COc3ccc(C#N)cn3)C2)ncn1,Percent Effect,"30 µM, 30.03 µM",56.85%
N#Cc1ccc(OC[C@]23COC[C@H]2CN(c2ncccn2)C3)nc1,Percent Effect,"30.3 µM, […]",-11.64%
COc1cc(N2C[C@@H]3COC[C@]3(COc3ccccn3)C2)ncn1.O=C(O)C(F)(F)F.O=C(O)C(F)(F)F,Percent Effect,"30.3 µM, […]",12.8%
